# Measurements taken from PubChem BioAssay AID1347145 (National Center for Advancing Translational Sciences (NCATS), 2019).
# Records with an inconclusive call do not appear. Unmarked numbers belong to inactive results. Activity calls are given as the source filed them. The call rests on the fitted dose curve; in most records, active means well fitted inhibition curve with a large enough effect; inconclusive means small, poorly fitted or top-dose-only effect; inactive means no such curve, though single readings can be large or run the other way.
# Biological target: N-terminal Xaa-Pro-Lys N-methyltransferase 1 (Homo sapiens) (UniProt Q9BV86)
# Sequence (Q9BV86 whole entry, looked up): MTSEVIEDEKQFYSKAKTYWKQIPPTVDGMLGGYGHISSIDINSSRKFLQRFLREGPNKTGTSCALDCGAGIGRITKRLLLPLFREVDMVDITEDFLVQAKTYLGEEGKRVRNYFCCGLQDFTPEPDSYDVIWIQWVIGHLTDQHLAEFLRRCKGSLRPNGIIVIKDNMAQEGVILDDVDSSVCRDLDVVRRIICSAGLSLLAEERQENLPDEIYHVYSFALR
# Assay: qHTS Assay for Inhibitors of N-terminal methyltransferase 1 (NTMT1): MTaseGlo Assay Confirmatory Screen, Round 1
# Details: Recombinant NTMT1, MTase-Glo SAH luminescence; series mostly up to 57.1 µM; activity change, negative = inhibition: at the top concentration
# Summary of the method: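 Luminescence from MTase-Glo conversion of SAH to ATP measured activity after a 30 min RT reaction with 1 µM SPKRIA substrate, 100 µM SAM and 125 nM enzyme. Normalization used no-enzyme and DMSO controls, followed by Hill fitting.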
# Potency means the concentration at half of the fitted maximal effect.
# Wherever activity change, negative = inhibition is given: 0% is about no effect.
Structure (SMILES),"activity change, negative = inhibition",Potency
CCCCC#Cc1nc(NC)c2ncn([C@@H]3O[C@@H](CO)[C@H](O)[C@H]3O)c2n1,5.36%,–
OC[C@@H]1O[C@@H](n2cnc3c(N[C@H]4CCC[C@@H]4O)ncnc32)[C@H](O)[C@H]1O,1.42%,–
Cc1ccccc1CNc1ncnc2c1ncn2[C@@H]1O[C@H](CO)[C@@H](O)[C@H]1O,14.4%,–
COc1cc2c(NC3CCN(C(C)C)CC3)nc(N3CCCN(C(C)C)CC3)nc2cc1OCCOCCN(C)C,-16.3%,–
COc1cc2c(NC3CCN(C)CC3)cc(N3CCCCN(C)CC3)cc2cc1OCCOCCN(C)C,-12%,–
CNC(=O)[C@H]1O[C@@H](n2cnc3c(NCc4ccc(N)cc4)ncnc32)[C@H](O)[C@@H]1O,0.731%,–
COc1cc2c(NC3CCN(C)CC3)nc(N3CCCN(C)CC3)nc2cc1OCCCN1CCOCC1,-9.55%,–
CC[C@H](C)n1cc(C)c2c(C(=O)NCc3c(C)cc(C)[nH]c3=O)cc(-c3ccc(N4CCNCC4)nc3)cc21,7.61%,–
COc1cc2nc(N3CCN(C)CC3)nc(NC(C)C)c2cc1OC,6.72%,–
Nc1ncnc2c1ncn2C1CC(O)C(CO)O1 (configuration not stated),25.8%,–
COC(=O)c1ccc2c(c1)nc(NC(=O)c1ccccc1)n2CCCc1ccccc1,9.09%,–
CO[C@@H]1[C@@H]2OP(=O)(O)OC[C@H]2O[C@H]1n1c(Sc2ccc(Cl)cc2)nc2c(N)ncnc21,-3.23%,–
COc1cc2nc(N3CCN(C)CC3)nc(N3CCOCC3)c2cc1OC,3.31%,–
COc1cc2c(NC3CCN(C)CC3)nc(N3CCCN(C)CC3)nc2cc1O,1.05%,–
CNc1ncnc2c1ncn2[C@@H]1O[C@H](CO)[C@@H](O)[C@@H]1O,257% [at 27.6 µM],–
COc1cc2nc(N3CC[C@@H](N(C)C)C3)nc(NC3CC3)c2cc1OC,17.4%,–
OC[C@@H]1O[C@@H](n2cnc3c(NC4CCCC4)ncnc32)[C@H](O)[C@H]1O,7.9%,–
COc1cc2c(NC3CCN(C)CC3)nc(N3CCCN(C)CC3)nc2cc1OCCOCCN1CCCC1,-15%,–
COc1cc2c(NC3CCN(C)CC3)nc(N3CCCCC3)nc2cc1OCCOCCN(C)C,-9.13%,–

Structure (SMILES),"activity change, negative = inhibition",Potency
COc1cc2nc(N3CCN(C)CC3)nc(NC3CCN(Cc4ccccc4)CC3)c2cc1OC,-7.39%,–
CNc1nc2c(N)ncnc2n1[C@@H]1O[C@@H]2COP(=O)(O)O[C@H]2[C@H]1O,18.5%,–
CCNC(=O)[C@H]1O[C@H](n2cnc3c(N)nc(NCCc4ccc(CCC(=O)O)cc4)nc32)[C@@H](O)[C@@H]1O,-19%,–
COc1cc2nc(N3CCCN(C)CC3)nc(NC3CC3)c2cc1OC,0.118%,–
COc1cc2c(NC3CCN(C)CC3)nc(N3CCCN(C)CC3)nc2cc1OCCCCN,–,15.3 µM (active)
COc1cc2c(NC3CCN(C(C)C)CC3)nc(N3CCCN(C)CC3)nc2cc1OCCOCCN(C)C,-17.7%,–
COc1cc2nc(NCCN(C)C)nc(NC3CC3)c2cc1OC,-6.53%,–
COc1cc2nc(N3CCCN(C)CC3)nc(N3CCN(C)CC3)c2cc1OC,1.01%,–
Nc1nc(Cl)nc2c1ncn2[C@H]1C[C@H](O)[C@@H](CO)O1,–,inactive
COc1cc2c(NC3CCN(C(C)C)CC3)nc(N3CCCN(C)CC3)nc2cc1OCCCN(C)C,-19.3%,–
C[C@H](Cc1ccccc1)Nc1ncnc2c1ncn2[C@@H]1O[C@H](CO)[C@@H](O)[C@H]1O,0.792%,–
Nc1ncnc2c1ncn2[C@@H]1O[C@H](CSCC[C@H](N)C(=O)O)[C@@H](O)[C@H]1O,533%,–
Nc1nc(=S)c2ncn([C@@H]3O[C@H](CO)[C@@H](O)[C@H]3O)c2[nH]1,-3.46%,–
Nc1ncnc2c1ncn2C1C[C@H](O)[C@@H](CO)O1 (some centres not stated),1.97%,–
COc1cc2c(NC3CCN(C(C)C)CC3)nc(N3CCCN(C(C)C)CC3)nc2cc1OCCCN1CCCCC1,-18%,–
COc1cc2nc(N3CCN(C)CC3)nc(NC3CCCC3)c2cc1OC,-13.3%,–
COCCCCOc1cc2nc(N3CCCN(C)CC3)nc(NC3CCN(C)CC3)c2cc1OC,-10%,–
COc1cc2c(NC3CCN(C(C)C)CC3)nc(N3CCCN(C)CC3)nc2cc1OCCCN1CCCC1,-20.2%,–
